PMC6212790, “How bacterial xenogeneic silencer rok distinguishes foreign from self DNA in its resident genome”
Over roughly 33,000 sequences, “e-score” has its median near -0.037; the highest 2% begin near 0.34. This is one part of a sample in which the highest values are shown more often than they occur.

The sequences below were run against T1, GST-Rok (full length) (Bacillus subtilis subsp. subtilis str. …, UniProt O34857 1-191) (assay: protein binding microarray; Rok is a gene silencer of Bacillus subtilis; high values mean tight binding). Details: protein: recombinant; tags: GST (pTH5325, pDEST15-Magic modified); dsDNA, one strand shown.
T1 sequence: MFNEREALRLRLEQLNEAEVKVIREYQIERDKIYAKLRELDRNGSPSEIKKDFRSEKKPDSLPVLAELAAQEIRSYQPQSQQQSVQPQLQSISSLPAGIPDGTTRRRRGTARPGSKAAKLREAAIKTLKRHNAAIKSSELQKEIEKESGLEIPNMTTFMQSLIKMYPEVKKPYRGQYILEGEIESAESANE
Outline: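 Every oligonucleotide joins a 25-mer constant primer to a 35-mer variable part drawn from a de Bruijn sequence of order 10, so each non-palindromic 8-mer appears at least 32 times and each palindromic 8-mer 16 times. The preference for every 8-mer is reported as a unitless, rank-based enrichment score (E-score). This score spans 0.5 for the most favored 8-mer to −0.5 for the most disfavored.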

Sequence	binding signal [E-score]
AGAAGGAC	-0.175
GATACCTA	0.34
GGTAGAAA	0.472
CTATGTAC	0.186
AAATGTAC	0.343
CGTTTGAA	-0.00324
CAGTACGA	-0.048
AAAAACTT	-0.0545
GCTATTAC	0.269
ATTAGTTG	0.334
AAGTAGTA	0.332
ACATCTCG	-0.0379
CATACCGC	-0.0931
AGATATCA	0.127
AAATACTA	0.454
GTATACCA	0.311
GCTAGACA	0.0674
AATTCAGA	0.0748
CTTTACGA	0.0116
ATACATAA	0.316
GAATTGTA	0.254
AAGCTATA	0.231

Sequence	binding signal [E-score]
ATGAGATA	0.346
TATATACA	0.409
CTACAGGA	-0.04
CTACTGTA	0.343
GAAAACCA	-0.118
ATCTACAG	0.26
AAATAGTC	0.119
GAGCTACA	0.0398
AATGTAGG	0.174
TCTAGTCA	0.183
GTTAAGTA	0.191
AACATCTA	0.236
GAATCTAA	0.201
CGTAGATA	0.258
GTTATTCA	0.0398
CAAAGACC	-0.0604
CAGATTAG	0.083
CGCATCGC	-0.115
CGAACTGC	-0.11
GCGGATCA	-0.193
CATCTACC	0.291
GCATTTAA	0.115

Sequence	binding signal [E-score]
GAATGGGA	-0.15
ATATACCG	0.385
CCCGACGA	-0.104
CGTAGTAC	0.202
AAGTAACT	0.225
ACGAGAAA	-0.0804
AATTATAG	0.381
ATAGAATA	0.356
CAGAGCTC	-0.162
AATGTATC	0.224
ACTAGTTC	0.329
ATAGGAAG	0.0173
GCTAACGA	0.123
ATGATTGA	0.0352
ATTGATTC	0.127
ACAATGAC	0.00584
TACATGTA	0.339
TGCAGTAA	0.194
TTAGCTAA	0.129
AGTAGTAA	0.384
AATTAGTG	0.322
AACTACCG	0.417

Sequence	binding signal [E-score]
ACCGGTAA	0.255
AATGTACG	0.192
AATTGACG	0.213
GCTTAGAA	-0.0146
CCTATGAA	-0.0665
CAAATATA	0.345
CATGTACA	0.317
ATTGTATA	0.32
CTTAATGC	0.13
AACTATAT	0.362
CGTGGAGA	0.119
ACGCCAAT	-0.0858
AACAAATA	0.295
ACTATAAC	0.214
ATCTAATA	0.313
ATTTATAC	0.356
GACAAATC	-0.0534
GTAAATTA	0.383
CCTAGTCG	-0.13
ACTATAGA	0.174
